Screens: PubChem, NMMLSC
CIT2-GFP yeast = alters CIT2-GFP fluorescence in TOR pathway yeast screen; 320,000 tested, 0.065% active; S. cerevisiae CIT2-GFP strain, flow cytometry, 3 h; 100 means same as DMSO wells; GFP response vs DMSO, % at 10 µM;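 active = GFP response relative to DMSO above a set limit, near the screen mean plus 3 SD, cut at about 150% in these data; inconclusive = Fewer than 70 cells measured for a yeast strain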;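 also: ratio of well median GFP fluorescence to mean of DMSO wells on the plate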
RPL19A-GFP yeast = alters RPL19A-GFP fluorescence in TOR pathway yeast screen; S. cerevisiae RPL19A-GFP strain, flow cytometry, 3 h; stronger effect = lower value; percent response vs DMSO, % at 10 µM; 330,000 tested, 0.3% active;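 active = percent response vs DMSO below 50%; inconclusive = fewer than 70 events counted for the yeast strain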;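 also: median channel GFP fluorescence of the barcoded RPL19A-GFP strain; ratio of sample median GFP to plate DMSO average so 100% = DMSO; lower means less RPL19A-GFP as with rapamycin TOR inhibition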
LAP4-GFP MLPCN = alters LAP4-GFP fluorescence in TOR pathway yeast screen; AID 2023; 320,000 tested, 0.34% active; S. cerevisiae LAP4-GFP multiplex, flow cytometry GFP, 3 h; median GFP as percent of DMSO wells; GFP response vs DMSO, % at 10 µM;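 active = GFP response vs DMSO above a set limit, about the screen mean plus 3 SD, cut at about 150% in these data; inconclusive = under 70 cell events counted for the yeast strain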
MEP2-GFP yeast = yeast TOR pathway MEP2-GFP modulation. GFP response vs DMSO, % at 10 µM. AID 2016. S. cerevisiae MEP2-GFP strain, flow cytometry GFP, 3 h; 100% = DMSO control level. 330,000 tested, 0.51% active;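 active = GFP response versus DMSO above a set limit, roughly screen mean plus 3 SD, cut at about 180% in these data; inconclusive = fewer than 70 cells counted for a yeast strain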;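 also: median GFP fluorescence of the barcode-gated MEP2-GFP cells per well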
AGP1 TOR yeast = alters AGP1-GFP fluorescence in TOR pathway yeast screen; 320,000 tested, 0.02% active; GFP response vs DMSO, % at 10 µM; AID 2066; S. cerevisiae AGP1-GFP multiplex flow cytometry, 3 h; GFP as percent of DMSO wells;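 active = GFP response relative to DMSO above a set limit, near screen average plus 3 SD, cut at about 150% in these data; inconclusive = fewer than 70 cells counted for the yeast strain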;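 also: median GFP channel fluorescence of the gated AGP1 strain per well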
* marks the source's active call; other numbers are inactive results; ? = inconclusive; · = no result shown; [ ] = another dose, or the depositor's remark. Hits are enriched below; roughly 0.89% of the tested compounds scored in any of these assays.

SMILES | CIT2-GFP yeast | RPL19A-GFP yeast | LAP4-GFP MLPCN | MEP2-GFP yeast | AGP1 TOR yeast
Cc1ccc(S(=O)(=O)CCC(=O)c2ccc(F)cc2)cc1 | 164* | 94 | 112 | 109 | 123
COc1cc(C2N(Cc3ccccc3)CCN2Cc2ccccc2)ccc1OC(C)=O | ? | 42*[may fluoresce violet] | 84 | 497*[may fluoresce violet] | ?
Cc1cc(C)nc(NC(=O)c2cccc(Cl)c2)n1 | ? | 17*[may fluoresce violet] | 89 | 725*[may fluoresce violet] | ?
COC(=O)c1ccc(/C=N/OCC(=O)NCCc2ccc(OC)c(OC)c2)cc1 | 115 | 84 | 142 | 306* | 98
Cc1ccccc1C(=O)N1CCc2c([nH]c3ccccc23)C1C(F)(F)F (stereo not given) | 90 | 99 | 113 | 97 | 107
CCN1CCN(C2=C(NS(=O)(=O)c3ccc(Br)cc3)C(=O)c3ccccc3C2=O)CC1 | 103 | 103 | 105 | 99 | 104
Cc1onc(-c2ccccc2Cl)c1C(=O)N1CCC(Cc2ccccc2)CC1 | ? | 27*[may fluoresce violet] | 51 | 240*[may fluoresce violet] | ?
Cc1ccc(SCC(=O)O/N=C(\N)c2ccncc2)cc1 | 96 | 98 | 111 | 102 | 95
CNS(=O)(=O)c1ccc(CCC(=O)N2CCOCC2)cc1 | 103 | 100 | 90 | 103 | 96
COc1ccc(OCc2nc3ccc(S(=O)(=O)Nc4ccccc4Cl)cc3[nH]2)cc1 | ? | 27*[may fluoresce violet] | 72 | 181*[may fluoresce violet] | ?
CCn1c(SCC(=O)N2CCCCC2C)nc2c1c(=O)n(C)c(=O)n2C (stereo not given) | ? | 49*[may fluoresce violet] | 81 | ? | ?
O=C1/C(=C/c2ccc(O)cc2)COc2ccccc21 | 86 | 103 | 112 | 96 | 90
CCOc1ccc(N2CC(C(=O)Nc3ccccc3N3CCCC3)CC2=O)cc1 (stereo not given) | 90 | 90 | 102 | 97 | 96
O=C(c1ccc2c(c1)OCO2)N1CCc2ccccc21 | ? | 50 | 71 | 294*[may fluoresce violet] | ?
COc1ccc(-c2nnc(SCC(=O)NC3CCCCC3)o2)cc1 | ? | 62 | 98 | 200*[may fluoresce violet] | 32
N#CC1=C(N)Oc2cc(O)ccc2C1c1cccnc1 (stereo not given) | ? | 59 | 100 | 210*[may fluoresce violet] | 21
CCc1ccc2c(c1)C1(NN=C(c3cccc4ccccc34)S1)C(=O)N2 (stereo not given) | 89 | 71 | 168* | 92 | 78
O=C(NNS(=O)(=O)c1ccccc1)C1CCCCC1 | ? | 46*[may fluoresce violet] | 80 | 241*[may fluoresce violet] | ?
CCOC(=O)c1sc(Nc2nc3c(OC)cccc3s2)nc1C | 97 | 80 | 104 | 247* | 33
O=C(CC1S/C(=N/N=C2CCCCCC2)NC1=O)Nc1ccccc1C(F)(F)F (stereo not given) | ? | 46*[may fluoresce violet] | 71 | 182*[may fluoresce violet] | ?
Cc1cc(C)c2c(N)c(C(=O)Nc3ncc(C)s3)sc2n1 | 95 | 99 | 110 | 119 | 99
Cc1nn(-c2ccccc2)c(C)c1/C=N/n1cnnc1 | 93 | 87 | 84 | 92 | 89
CN(C)CCOC(=O)C1(c2ccccc2)CCOCC1 | 98 | 102 | 102 | 96 | 109
N#C/C(=C(/O)c1ccc([N+](=O)[O-])o1)c1nc2ccccc2[nH]1 | 105 | 98 | 110 | 102 | 103
Cc1ccccc1NC(=O)N1CCNC(=O)C1CC(=O)Nc1cc(Cl)ccc1Cl (stereo not given) | 159*[may fluoresce green] | 94 | 103 | 109 | 118
SMILES | CIT2-GFP yeast | RPL19A-GFP yeast | LAP4-GFP MLPCN | MEP2-GFP yeast | AGP1 TOR yeast
Cc1ccc(Nc2nc(-c3sc(N)nc3C)cs2)cc1 | 97 | 101 | 94 | 98 | 98
COc1cccc2sc(N(CCN(C)C)C(=O)/C=C/c3cccs3)nc12 | ? | 52 | 91 | 193*[may fluoresce violet] | ?
COC/C=C/C1=CC2=CC(=O)C(C)(OC(=O)C3CCCC3)C(=O)C2=CO1 (stereo not given) | ? | 83 | 167*[may fluoresce violet] | 175*[may fluoresce violet] | 8
C=C1C(=O)C=C2CN(C(=O)c3ccccc3)[C@@](Cc3ccc(F)cc3)(C(=O)OC)[C@@H]12 | 87 | 102 | 173* | 90 | 81
CCC(=O)c1ccc(CCCCCC(=O)O)s1 | 110 | 111 | 114 | 98 | 108
CC1=CC(c2ccccc2)n2nc(N3C(=O)C4CC=CCC4C3=O)nc2N1 (stereo not given) | ? | 44*[may fluoresce violet] | 101 | 448*[may fluoresce violet] | ·
Cc1ccc(/C=C/C(=O)N2CC(C)CC(C)C2)o1 (stereo not given) | 112 | · | 127 | 275* | 32
NC(=O)C1CCCN(C(=O)c2ccc(Cl)cc2)C1 (stereo not given) | 100 | 100 | 103 | 108 | 105
Cc1cccc(NC(=O)C2CCCN(S(=O)(=O)c3ccc4c(c3)oc(=O)n4C)C2)c1 (stereo not given) | ? | 45*[may fluoresce violet] | 93 | 202*[may fluoresce violet] | ?
COc1ccc(C(=O)NCC(=O)OCC(=O)N(C)c2ccccc2)cc1 | 100 | 101 | 102 | 102 | 110
COc1cc(C)ccc1S(=O)(=O)N1CCN(C23CC4CC(CC(C4)C2)C3)CC1 | 94 | 95 | 95 | 102 | 92
CC(C)(Oc1ccc(Cl)cc1)C(=O)O/N=C(\N)c1ccncc1 | 95 | 92 | 105 | 108 | 88
Cc1nc(C(C)NC(=O)c2cc(COc3ccc(C)c(C)c3)on2)c(C)s1 (stereo not given) | ? | 17*[may fluoresce violet] | 71 | 147 | ?
Cc1nn(C(=O)c2ccco2)c(C)c1Sc1ccc(Br)cc1 | 103 | 99 | 104 | 118 | 104
CCc1ccc2c(c1)C1(NN=C(c3ccc(C)cc3)S1)C(=O)N2 (stereo not given) | ? | 40*[may fluoresce violet] | 84 | 92 | 15
O=C(COc1ccccc1)Nc1nnc(COc2ccccc2)s1 | 95 | 101 | 69 | 92 | 86
COc1ccc(OC)c(C2C(C(=O)Nc3nc4ccccc4s3)=C(C)NC3=C2C(=O)CCC3)c1 (stereo not given) | 72 | 79 | 100 | 183* | 39
Cc1nc(=O)c(-c2ccccc2)c(C)n1-c1ccc(C(=O)O)cc1 | 94 | 100 | 87 | 99 | 102
O=C(CCN1C(=O)C2CC=C(Cl)CC2C1=O)NCc1ccccc1 (stereo not given) | ? | ? | ? | 206*[may fluoresce violet] | ?
O=C(NCC(=O)N1CCOCC1)c1ccccc1 | ? | 59 | 94 | 212*[may fluoresce violet] | 15
O=C(CSc1nnc(NC(=O)c2ccc3c(c2)OCO3)s1)NCc1ccco1 | ? | 47*[may fluoresce violet] | 77 | 283*[may fluoresce violet] | ?
COC(=O)[C@@]12CCCCN1[C@H](c1ccc(SC3CCCCC3)cc1)[C@H]1C(=O)N(C)C(=O)[C@H]12 | 99 | 99 | 104 | 98 | 97
C#CCOCCOCCOCCNc1nc(N2CCN(C(=O)CCCCCCCCCCNC(=O)[C@H](CCCCN)n3cc(C[C@@H](C)CC)nn3)CC2)nc(N2CCN(C(=O)CCCCCCCCCCNC(=O)[C@H](CCCN=C(N)N)n3cc(C[C@@H](C)CC)nn3)CC2)n1 | 99 | 63 | 198* | 114 | 99
CCN1CC2CCCC3(C1)C(=O)NC1(CCCCC1)N=C23 (stereo not given) | 104 | 101 | 89 | 94 | 99
O=C(Nc1cccc(OC(=O)c2cccnc2)c1)c1cccnc1 | ? | 59 | 103 | 194*[may fluoresce violet] | 21
C=CC[C@H](CC(=O)OC(C)(C)C)C(=O)OC[C@@H]1CCCN1C(=O)[C@@H](CC=C)CC(=O)N[C@H](CO)Cc1ccccc1 | 108 | 108 | 116 | 110 | 113
O=C1/C(=C/c2ccccc2)SC(=S)N1C1CCS(=O)(=O)C1 (stereo not given) | 106 | 102 | 118 | 100 | 112
